# The list shows a part of the results. Values without a mark were called inactive. Active and inactive are the calls of the source.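 The calls were made as follows: active = inhibition above the mean of stimulated solvent-only control wells plus 3 SD (cut at about 22% in these data); inactive = the rest.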
# Test: CNGC cAMP sensor activity inhibitors, counter-screen for NPY-Y1 potentiator/agonist project, cell-based, HEK293-CNG parental, membrane potential fluorescence, Y1 set (AID 1704);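 also: 0% = isoproterenol-stimulated DMSO wells and 100% = unstimulated DMSO wells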
# Conditions: isoproterenol cAMP, at 3.6 µM, active compounds read high
row,SMILES,inhibition
1,Cc1nn(Cc2ccccc2Cl)c(Cl)c1C(=O)OC(C(=O)NC(N)=O)C(C)C (configuration not stated),43.1% (active)
2,CSC1=NP(=S)(SC)N(C)c2nc3n(c21)CCC3 (configuration not stated),3.97%
